# Screens (PubChem BioAssay)
# Only some compounds are listed: those with a hit (about 2.6% of all), similar ones and a draw of the others.
# Cruzain inh Det: inhibitors of Trypanosoma cruzi cruzain with detergent; purified cruzain, Z-FR-AMC fluorescence, 0.01% Triton; Potency, µM, for the others: max response, negative = inhibition, actives largely listed as inhibitors; actives 0.43% (n = 200,000); AID 1478;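 note: plate controls were neutral wells for no effect and buffer without enzyme for full effect; nearly all actives have a fitted effect of over 40% in size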
# Target sequence (P25779 123-467 limits assumed): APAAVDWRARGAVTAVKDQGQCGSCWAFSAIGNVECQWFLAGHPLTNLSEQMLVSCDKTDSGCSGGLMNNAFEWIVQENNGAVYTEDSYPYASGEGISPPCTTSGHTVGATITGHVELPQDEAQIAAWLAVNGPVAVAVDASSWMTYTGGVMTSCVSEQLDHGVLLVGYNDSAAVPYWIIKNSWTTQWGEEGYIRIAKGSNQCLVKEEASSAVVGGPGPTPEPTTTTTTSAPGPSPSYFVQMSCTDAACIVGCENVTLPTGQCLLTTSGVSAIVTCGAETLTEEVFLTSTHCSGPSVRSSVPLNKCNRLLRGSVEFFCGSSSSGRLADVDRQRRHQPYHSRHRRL
#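 Steps: dispense cruzain (1.5 nM final) in acetate buffer pH 5.5 with DTT and 0.01% Triton X-100; pin-transfer compounds; incubate 15 min RT; add Z-FR-AMC (2 uM final); read fluorescence every 30 s, using the 60 s intensity change.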
# Cruzain noTriton: inhibitors of Trypanosoma cruzi cruzain without detergent; Potency, µM, without a hit: max response, negative = inhibition, most hits filed as inhibitors; actives 2.3% (n = 200,000); P25779; purified cruzain, Z-FR-AMC fluorescence, no detergent;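 note: plate controls were enzyme without inhibitor for no effect and buffer without enzyme for full effect; nearly all actives have a fitted effect of over 40% in size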
#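 Purified cruzain at 1.5 nM, pre-incubated 15 min with compound at room temperature in 100 mM sodium acetate pH 5.5, 5 mM DTT, 0.00005% Triton X-100. Reaction started with 2 uM Z-FR-AMC; AMC fluorescence increase over 60 s gives rate.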
# * hit, by the source's call; ? = inconclusive. Calls come from the whole dose curve; as a rule, active = well fitted curve in the direction sought with a large enough effect; inconclusive = small, poorly fitted or top-dose-only effect, or another doubt; inactive = no such curve, though single readings can be large; an effect the other way counts as inactive or inconclusive. Potency is the fitted concentration of half-maximal effect.
SMILES,Cruzain inh Det,Cruzain noTriton
Cc1cccc(NC(=O)c2sc3nc(N4CCOCC4)c4c(c3c2N)CC(C)(C)OC4)c1,-2%,26%
COc1ccc(Nc2oc(/C=C/c3ccccc3OC)nc2C#N)cc1,-1%,?
Cc1cc2oc(=O)cc(-c3ccccc3)c2c(C)c1-c1sccc1C=O,1%,?
CCOC(=O)c1c(NC(=S)Nc2cccc(C)c2)sc2c1CC(C)(C)SC2,-9%,20µM*
Cc1ccc2nc(-c3ccc(NC(=O)COC(=O)c4ccc([N+](=O)[O-])o4)cc3)sc2c1,-6%,16µM*
Cc1ccc(C)c(NC(=O)C(Sc2nc3ccccc3c(=O)n2CC(C)C)c2ccccc2)c1 (configuration not stated),-1%,20µM*
CCCCOc1ccc(CNC(=O)c2cccc(NC(=O)N3CCSc4ncccc43)c2)cc1,-11%,?
O=C(O)/C(=C\c1ccncc1)c1cccc2ccccc12,3%,3%
COc1cc(/C=C(\C#N)c2nc3ccc(C)cc3[nH]2)c([N+](=O)[O-])cc1OC,-6%,?
O=C(/C=C/c1ccccc1)NC(=S)Nc1ccc2c3c(cccc13)CC2,-6%,13µM*
CCc1ccc(NC(=O)c2ccc(CN3C(=O)C(C)=C(c4ccc(C)cc4)S3(=O)=O)cc2)cc1,-3%,-3%
Cn1c(CCNC(=O)c2ccccc2)nc2ccccc21,11µM*,-16%
Cc1cccc(C)c1N,1%,-3%
COc1ccc(-n2c(SCC(=O)NCc3ccccc3)nc3n[nH]c(C)c3c2=N)cc1,0%,-16%
O=C(NNC(=O)c1cc(-c2ccccc2)nc2ccccc12)Nc1cccc(Cl)c1,0%,20µM*
COc1cccc(-c2nnc(SCC(=O)NC3CCCCC3)o2)c1,-5%,4%
Cc1ccc(NC(=O)COC(=O)Cn2nc(C)c([N+](=O)[O-])c2C)c([N+](=O)[O-])c1,-2%,6%
OCCN(CCO)c1ncnc2c1sc1nc(N3CCOCC3)c3c(c12)CCCC3,-11%,?
NC(=O)c1ccccc1NC(=O)CN1c2ccccc2S(=O)(=O)c2ccccc21,-3%,-8%
CC1CCC(C(=O)NC(C(=O)OCC(=O)c2ccccc2)C(C)C)CC1 (configuration not stated),16µM*,?
NC(=O)CSc1nnc(-c2cc(-c3cccs3)nc3ccccc23)o1,-10%,-18%
Cc1ccc(NC(=O)N2CCc3cc(S(=O)(=O)N4CCC(C)CC4)ccc32)cc1C,-2%,6%
CC(C)[N+]1(C)C2CCC1CC(OC(=O)C(CO)c1ccccc1)C2 (configuration not stated),1%,6%
COC(=O)COc1ccc(S(=O)(=O)N2CCc3ccccc3C2)cc1C,-3%,8%
Cc1ccc(-n2nc3c(c2NC(=O)C(C)(C)C)CSC3)c(C)c1,0%,6%
SMILES,Cruzain inh Det,Cruzain noTriton
Cc1cc(C=O)c(C)n1-c1ccc(Oc2ccc([N+](=O)[O-])cn2)cc1,-4%,-10%
CCN(CC)C(=O)Cn1c(=O)n(Cc2ccc(C(=O)NCc3ccccc3Cl)cc2)c(=O)c2ccccc21,-1%,20%
CC(=O)c1ccc(N2CCN(S(=O)(=O)c3ccc4[nH]c5c(c4c3)CCCCC5)CC2)cc1,-6%,10µM*
Cc1cc2oc(=O)cc(-c3ccccc3)c2c(C)c1-c1ccc(F)c(Cl)c1,1%,5.6µM*
CSc1ccc(/C=N/NC(=O)COc2ccc(Br)cc2Cl)cc1,0%,25µM*
CCOc1ccccc1NC(=O)C1CCN(S(=O)(=O)c2ccc3[nH]c4c(c3c2)CCCCC4)CC1,-2%,13µM*
CN1C(=O)C2(c3ccccc31)N(c1cccc(C(F)(F)F)c1)C(=O)CS2(=O)=O (configuration not stated),-3%,5µM*
Cc1ccc(CNC(=O)Cc2csc(Nc3nc(=S)[nH]c4ccccc34)n2)cc1,-1%,10µM*
CC(C)(C)c1ccc(/C=N/NC(=S)NCc2ccccc2)cc1,-5%,?
CCOCCSc1c(C)cnc2c1c(=O)n(C)c(=O)n2C,-3%,-8%
O=C(Nc1cccc(-c2nc3ccccc3[nH]2)c1)c1cccc(NC(=O)c2ccco2)c1,10µM*,5µM*
COc1ccc(/C=N/NC(=S)Nc2ccccc2[N+](=O)[O-])cc1O,-8%,-9%
C[C@]1(c2ccccc2)O[C@@H]2C[C@@H]3[C@@H]4CCC5=CC(=O)C=C[C@@]5(C)[C@]4(F)[C@H](O)C[C@]3(C)[C@@]2(C(=O)CO)O1,2%,2%
COc1ccc(NC(=O)Cn2c(=O)n(Cc3ccco3)c(=O)c3sc4ccccc4c32)cc1Cl,-13%,25µM*
COc1cc(C)c2c(=O)cc(-c3ccccc3)oc2c1,-1%,-2%
CN(C)c1ccc(C(CNS(=O)(=O)c2ccc(F)cc2)c2c[nH]c3ccccc23)cc1 (configuration not stated),-10%,32µM*
